Data on one molecule can be found in PubChem BioAssay (NCATS).

A short description of experiment [1]: AP1 Signaling Pathway (AID 357; active = well fitted curve in either direction with a large enough effect, not every such curve was filed as active;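 also: ME-180 reporter cells stimulated with EGF at its EC50 level; % is scaled to controls: 0 for no effect and ±100 for the full control effect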). The settings on record: ME-180 AP-1-bla reporter, EGF-induced, beta-lactamase ratio, 5 h; at 38 µM (top of the series). An outline of the steps: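 A ratiometric CCF4 readout (405 nm excitation; 460 and 530 nm emission) quantified AP-1-driven beta-lactamase in ME-180 cells after 5 h with compound and EC50 EGF; AC50 values were derived for activators and inhibitors.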

Experiment [2] has as its target Cytochrome P450 1A2 (Homo sapiens) (UniProt P05177). The experiment can be described thus: p450-cyp1a2 (AID 410; calls by dose curve;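 also: -100% = full effect of reference inhibitor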). The settings on record: recombinant CYP1A2, luciferin-ME demethylation, luminescence; series mostly up to 57 µM. An outline of the steps: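 Luminescent demethylation readout: Luciferin-ME (100uM, equal to Km) turned over by 20nM CYP1A2 for 60 min at room temperature after NADPH regeneration addition, following 10 min compound preincubation. Normalization used 57 uM furafylline as full inhibition.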

Experiment [3] is described as follows: NFAT Signaling Pathway (AID 444; active = well fitted curve in either direction with a large enough effect, not every such curve was filed as active;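 also: carbachol stimulus at about its EC50 of 1 µM final; % is scaled to controls: 0 for no effect and ±100 for the full control effect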). As to conditions: Jurkat NFAT-bla M1, carbachol, beta-lactamase ratio, 5 h; at 38 µM (top of the series). An outline of the steps: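 Jurkat cells carrying an NFAT-driven β-lactamase reporter and co-transfected muscarinic M1 receptor were treated with compound plus carbachol (1 uM final, an EC50 level) for 5 h at 37 °C. CCF4 loading followed for 1 h at RT; 460/530 nm ratio gave %activity.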

Experiment [4] in a line: Stat Signaling Pathway (AID 446; active = well fitted curve in either direction with a large enough effect, not every such curve was filed as active;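 also: ME-180 cervical cancer cells given 40 pM IL-6 alongside compound; SIE-controlled beta-lactamase reporter measured as 460/530 nm FRET emission ratio; % is scaled to controls: 0 for no effect and ±100 for the full control effect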). The settings on record: ME-180 (cervical carcinoma) SIE beta-lactamase reporter, IL-6 stimulated, 5 h; at 38 µM (top of the series). An outline of the steps: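 Normalization used AC90 stimulation (300 pM IL-6) and AC90 inhibition (125 nM pan-JAK inhibitor at 40 pM IL-6). The underlying signal is SIE-driven beta-lactamase in ME-180 cells after 5 h IL-6 exposure with compound.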

In experiment [5] the target is Glucocorticoid receptor (Homo sapiens) (UniProt P04150). Put plainly: GR-GFP Redistribution (AID 450;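 active = compounds whose dose series gives a full or clear partial fitted curve of increased nuclear translocation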; also: potency is read from the fitted curve at half-maximal effect). As to conditions: U2OS GR-GFP nuclear translocation, laser cytometry, 2 h.
Glucocorticoid receptor (Homo sapiens), sequence (P04150 whole entry, looked up): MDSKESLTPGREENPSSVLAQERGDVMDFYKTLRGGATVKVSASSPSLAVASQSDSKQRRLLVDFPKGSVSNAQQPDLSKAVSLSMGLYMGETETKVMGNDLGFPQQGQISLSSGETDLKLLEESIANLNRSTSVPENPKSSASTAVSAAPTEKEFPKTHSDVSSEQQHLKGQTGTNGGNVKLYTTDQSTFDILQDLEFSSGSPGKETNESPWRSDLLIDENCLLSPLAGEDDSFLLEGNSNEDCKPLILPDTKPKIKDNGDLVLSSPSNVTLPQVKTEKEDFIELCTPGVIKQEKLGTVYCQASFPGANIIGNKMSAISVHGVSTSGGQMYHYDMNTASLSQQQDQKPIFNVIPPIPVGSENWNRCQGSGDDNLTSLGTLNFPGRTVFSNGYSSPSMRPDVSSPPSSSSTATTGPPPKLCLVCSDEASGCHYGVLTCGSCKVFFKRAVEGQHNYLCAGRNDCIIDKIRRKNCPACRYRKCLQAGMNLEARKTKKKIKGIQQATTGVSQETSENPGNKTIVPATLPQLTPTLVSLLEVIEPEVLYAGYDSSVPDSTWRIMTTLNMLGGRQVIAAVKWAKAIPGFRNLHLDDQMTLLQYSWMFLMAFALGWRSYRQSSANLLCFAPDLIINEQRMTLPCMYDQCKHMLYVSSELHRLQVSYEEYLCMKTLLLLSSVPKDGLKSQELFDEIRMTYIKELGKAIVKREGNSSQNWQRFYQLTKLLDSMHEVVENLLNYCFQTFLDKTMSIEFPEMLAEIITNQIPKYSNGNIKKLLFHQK
Experiment [6] has the same target. Put plainly: GR-EFC Redistribution (AID 451; calls by dose curve; also: potency is read from the fitted curve at half-maximal effect). As to conditions: CHO-K1 GR-EFC translocation, beta-gal luminescence, 2 h. An outline of the steps:
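CHO-K1 cells stably expressing nuclear-localized β-gal enzyme acceptor and GR fused C-terminally to the enzyme donor fragment; ligand-driven nuclear translocation restores β-gal by complementation. Compounds titrated up to 46 uM final, 2 h at 37 °C; luminescence read.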

The target of experiment [7] is Mitogen-activated protein kinase 10 (Mus musculus) (UniProt Q61831). Put plainly: JNK3 AlphaScreen Assay (AID 530; active = well fitted curve in either direction with a large enough effect, not every such curve was filed as active;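 also: kinase came from lysate of stimulated human HepG2 cells; % is scaled to controls: 0 for no effect and ±100 for the full control effect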). The settings on record: JNK3 lysate, c-Jun phosphorylation; series mostly up to 57.1 µM. An outline of the steps: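 Phosphorylation of biotinylated GST-cJun(1-79) at Ser73 is measured by AlphaScreen proximity luminescence. Enzyme is JNK3 in HepG2 lysates activated with interleukin-1beta and tumor necrosis factor alpha; ATP is 10 uM final.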

Experiment [8] addresses 3',5'-cyclic-AMP phosphodiesterase 4B (Homo sapiens) (UniProt Q07343). The experiment can be described thus: qHTS Assay for Inhibitors of PDE-IV (AID 607; active = well fitted activation curve with a large enough effect in the main read-out, with a control signal flat, not every such curve was filed as active; also: % of control where 0% means no effect). The settings on record: HEK293 ACTOne CNG channel cells, membrane potential fluorescence; series mostly up to 22.9 µM. An outline of the steps:
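HEK293 ACTOne cells with CNG channel (1000/well), endogenous PDE4; membrane potential dye, compounds up to 22.9 uM final. Fluorescence Ex 535/Em 590; RO 20-1724 (100 uM final) as reference.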
(In general: Quantitative high-throughput screening tests each substance at several concentrations.)

Experiment [9] addresses Guanine nucleotide-binding protein G(i) subunit alpha-1 (Homo sapiens) (UniProt P63096). The experiment can be described thus: qHTS Assay for Inhibitors of RGS12 GoLoco Motif Activity (Green Fluorophore) (AID 879).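 Also: 0% = labeled peptide with Gαi1 and full inhibition = labeled peptide alone without protein; negative values mean loss of peptide binding seen as reduced polarization.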 The settings on record: Galphai1/FITC-RGS12 GoLoco peptide, fluorescence polarization; series mostly up to 57.1 µM. An outline of the steps:
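A drop in FITC polarization marked displacement of the FITC-tagged RGS12 GoLoco peptide (10 nM) from Gαi1 (50 nM). Compounds were incubated 10 min at room temperature in Tris pH 7.5 buffer containing 150 mM NaCl, 0.1 mM GDP and 0.05% NP40; unlabeled peptide titration served as control.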

A short description of experiment [10]: Confirmation and Secondary Assay for Modulators of Hemoglobin Beta Chain Splicing at IVS2 654 locus (AID 910).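 Also: per-well total GFP intensity by laser scanning cytometry after 2-day treatment; % of control where 0% means no effect.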 The settings on record: HeLa EGFP-654 splicing reporter, GFP fluorescence, 48 h; series mostly up to 46.1 µM. An outline of the steps:
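HeLa cells stably carrying EGFP interrupted by mutant beta-globin IVS2-654 intron (CMV-driven) were treated with compound for 2 days at 37C; corrected splicing was scored as total peak GFP intensity per well (488 nm excitation, 500-520 nm emission).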

Experiment [11] in a line: Confirmation and Secondary Assay for Modulators of Hemoglobin Beta Chain Splicing at IVS2 705 locus (AID 930).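 Also: HeLa cells stably expressing the EGFP-705 splicing reporter; % of control where 0% means no effect.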 As to conditions: HeLa EGFP-705 splicing reporter, GFP fluorescence, 48 h; series mostly up to 46.1 µM. An outline of the steps: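 Restored EGFP fluorescence after 2-day compound exposure reports splicing correction in IVS2-705 EGFP reporter HeLa cells; positive control was 500 nM splice-blocking PNA oligo. Signal measured as well total peak GFP intensity (488 nm excitation).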

In experiment [12] the target is Muscarinic acetylcholine receptor M1 (Rattus norvegicus) (UniProt P08482). Put plainly: qHTS Assay for Antagonists of Acetylcholine Muscarinic M1 Receptor: Kinetic Measurement of Intracellular Calcium Response (AID 943).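 Also: Fluo-4 calcium signal as peak divided by basal fluorescence over 4 min; nearly all actives have a fitted effect of over 75% in size.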 As to conditions: M1-expressing cells, kinetic intracellular calcium fluorescence; series mostly up to 35.3 µM. An outline of the steps:
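Antagonism measured as reduction of carbachol-evoked (EC80, 100 nM final) calcium flux in rat M1-CHO cells after 10 min compound exposure. Fluo-4 signal read kinetically; ratio of maximal to basal fluorescence.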

Experiment [13] has the same target. Put plainly: qHTS Assay for Antagonists of Acetylcholine Muscarinic M1 Receptor: Measurement of IP-One Response (AID 944). Also: nearly all actives have a fitted effect of over 75% in size. The settings on record: CHO-M1 cells, IP-One HTRF, antagonist mode; series mostly up to 46.1 µM. An outline of the steps: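 IP1 accumulation measured via TR-FRET between d2-IP1 and Eu-cryptate anti-IP1 antibody after carbachol (200 nM, EC80) stimulation for 30 min; rat M1-transfected CHO cells received compound 10 min before agonist.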

For experiment [14], the target named is Pyruvate kinase (Leishmania mexicana) (UniProt Q27686). Put plainly: qHTS Validation Assay for Inhibitors of Leishmania Mexicana Pyruvate Kinase (AID 945).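 Also: 0% = DMSO only neutral control wells.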 As to conditions: purified L. mexicana pyruvate kinase, enzyme activity, E451W mutant enzyme; series mostly up to 57.5 µM. An outline of the steps:
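Purified LmPYK (E451W mutant, 0.2 nM) was incubated 1 h at room temperature with 0.5 mM PEP and 0.1 mM ADP in 50 mM imidazole pH 7.2, 50 mM KCl, 7 mM MgCl2; ATP formed was read by PKLight luminescence, normalized to DMSO wells.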

The target of experiment [15] is Pyruvate kinase PKM (Homo sapiens) (UniProt P14618). Put plainly: qHTS Assay for Activators of Human Muscle Pyruvate Kinase (AID 954; active = well fitted curve in the direction sought with a large enough effect, not every such curve was filed as active;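 also: 0% = uninhibited enzyme and -100% = no enzyme or full thiadiazolimine inhibition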). As to conditions: purified human muscle pyruvate kinase, luciferase-coupled luminescence, 1 h; series mostly up to 57.5 µM. An outline of the steps: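 Compound pinned into substrate mix (0.5 mM PEP, 0.1 mM ADP), then 0.1 nM PKM2 added; 1 h, RT. Stop/detection luciferase reagent added, luminescence read. Normalized to no-inhibition and no-enzyme or reference-inhibitor controls.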
Pyruvate kinase PKM (Homo sapiens), sequence (P14618 whole entry, looked up): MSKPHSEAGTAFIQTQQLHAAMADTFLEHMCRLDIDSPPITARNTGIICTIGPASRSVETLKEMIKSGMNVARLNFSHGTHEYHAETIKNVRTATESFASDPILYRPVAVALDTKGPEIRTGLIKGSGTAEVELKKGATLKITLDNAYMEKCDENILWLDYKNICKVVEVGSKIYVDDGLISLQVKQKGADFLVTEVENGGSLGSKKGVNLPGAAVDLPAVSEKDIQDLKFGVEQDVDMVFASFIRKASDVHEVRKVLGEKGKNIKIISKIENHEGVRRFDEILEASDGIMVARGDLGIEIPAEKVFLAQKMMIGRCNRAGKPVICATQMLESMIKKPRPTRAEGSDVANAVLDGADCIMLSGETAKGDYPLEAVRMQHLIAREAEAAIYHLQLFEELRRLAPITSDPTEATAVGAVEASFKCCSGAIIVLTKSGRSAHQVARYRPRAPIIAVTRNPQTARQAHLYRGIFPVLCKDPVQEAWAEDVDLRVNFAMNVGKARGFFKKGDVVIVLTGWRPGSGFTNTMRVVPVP

The target in experiment [16] is Alpha-galactosidase A (Homo sapiens) (UniProt P06280). The experiment can be described thus: Counterscreen for Glucocerebrosidase Inhibitors: qHTS Assay for Human alpha-Galactosidase at pH 4.5 (AID 992). Also: 0% is about no effect. The settings on record: purified enzyme, fluorogenic substrate; series mostly up to 76.9 µM. An outline of the steps:
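Steps: enzyme (2 nM final), then compound across 0.7 nM to 77 uM, then 80 uM fluorogenic galactopyranoside substrate; incubate 20 min at room temperature; quench at pH 10; measure fluorescence at 365/440 nm.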
Background: A counterscreen serves to expose hits that act by an unwanted route or on another target.

Experiment [17] concerns the target alpha-glucosidase (Oryza sativa, rice) (UniProt Q653V4). The experiment can be described thus: Counterscreen for Glucocerebrosidase Inhibitors: qHTS Assay for Rice alpha-Glucosidase at pH 5.0 (AID 997).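 Also: 0% = full activity with enzyme and -100% = basal without enzyme.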 The settings on record: rice alpha-glucosidase enzyme activity; series mostly up to 76.9 µM. An outline of the steps: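 Endpoint fluorogenic assay at pH 5.0: compounds (0.7 nM to 77 uM) titrated against 4 nM rice enzyme and 400 uM 4-MU-alpha-glucoside for 20 min at room temperature; NaOH/glycine stop, read ex 365/em 440 nm, Hill-fitted AC50.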

A short description of experiment [18]: qHTS Assay for Lipid Storage Modulators (AID 1519; calls by dose curve). As to conditions: Drosophila S3 cells, BODIPY lipid droplet/cell ratio, laser cytometry, cells loaded with oleic acid. An outline of the steps:
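Cells seeded at 5,000 per well were treated with compounds over a concentration series and loaded with oleic acid (400 uM, as added). Lipid droplet fluorescence (488 nm excitation, 500-530 nm channel) was read by laser-scanning cytometry and normalized to 20 uM Triacsin C.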

The target of experiment [19] is DNA dC->dU-editing enzyme APOBEC-3G (Homo sapiens) (UniProt Q9HC16). Put plainly: qHTS for inhibitors of Vif-A3G interactions: Validation (AID 588379). Also: 0% is about no effect. The settings on record: Vif-A3G protein interaction assay; series mostly up to 46.1 µM. An outline of the steps:
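Yellow fluorescence (Ex 488, Em 500-530) of Vif-coexpressing HeLa A3G-eYFP cells, scanned by Acumen cytometer, reports blocked A3G degradation. Cells plated at 700/well overnight at 37 deg C before compound addition, then a further overnight compound incubation at 37 deg C.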

The test system of experiment [20] is Zika virus NS2B-NS3 protease. Put plainly: Primary screen GU AMC qHTS for Zika virus inhibitors (AID 1347154).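 Also: 0% = no-inhibitor control and -100% = no-enzyme control; nearly all actives have a fitted effect of over 70% in size.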 The settings on record: Zika NS2B-NS3 unlinked protease, AMC fluorogenic substrate; series mostly up to 54.1 µM. An outline of the steps:
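Unlinked Zika NS2B hydrophilic domain/NS3 protease domain noncovalent complex (25 nM final) in 10 mM Tris-HCl pH 8.0, 0.01% Tween 20, with AMC peptide substrate. Fluorescence (ex 340, em 450 nm) change over 15 min, room temperature; percent inhibition fitted to 4-parameter Hill equation.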

Inconclusive results are not listed. Activity calls are given as the source filed them. Unless noted, calls follow the shape of the dose curve; as a rule, active = well fitted curve in the direction sought with a large enough effect; inconclusive = small, poorly fitted or top-dose-only effect, or another doubt; inactive = no such curve, though single readings can be large; an effect the other way counts as inactive or inconclusive.

Muscarinic acetylcholine receptor M1 (Rattus norvegicus), sequence (P08482 whole entry, looked up): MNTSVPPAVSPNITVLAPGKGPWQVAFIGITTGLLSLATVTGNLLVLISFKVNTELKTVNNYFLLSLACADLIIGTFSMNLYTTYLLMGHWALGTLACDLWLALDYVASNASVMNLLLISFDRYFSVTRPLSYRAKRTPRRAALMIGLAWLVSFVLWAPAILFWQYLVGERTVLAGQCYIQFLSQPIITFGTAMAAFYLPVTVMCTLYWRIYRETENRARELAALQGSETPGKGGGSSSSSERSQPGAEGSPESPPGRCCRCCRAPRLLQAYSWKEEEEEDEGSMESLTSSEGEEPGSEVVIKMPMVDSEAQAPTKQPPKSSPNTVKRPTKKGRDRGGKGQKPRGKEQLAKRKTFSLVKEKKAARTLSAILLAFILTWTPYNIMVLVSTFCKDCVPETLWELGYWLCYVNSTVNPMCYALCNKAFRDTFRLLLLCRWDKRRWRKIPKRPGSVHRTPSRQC
Cytochrome P450 1A2 (Homo sapiens), sequence (P05177 whole entry, looked up): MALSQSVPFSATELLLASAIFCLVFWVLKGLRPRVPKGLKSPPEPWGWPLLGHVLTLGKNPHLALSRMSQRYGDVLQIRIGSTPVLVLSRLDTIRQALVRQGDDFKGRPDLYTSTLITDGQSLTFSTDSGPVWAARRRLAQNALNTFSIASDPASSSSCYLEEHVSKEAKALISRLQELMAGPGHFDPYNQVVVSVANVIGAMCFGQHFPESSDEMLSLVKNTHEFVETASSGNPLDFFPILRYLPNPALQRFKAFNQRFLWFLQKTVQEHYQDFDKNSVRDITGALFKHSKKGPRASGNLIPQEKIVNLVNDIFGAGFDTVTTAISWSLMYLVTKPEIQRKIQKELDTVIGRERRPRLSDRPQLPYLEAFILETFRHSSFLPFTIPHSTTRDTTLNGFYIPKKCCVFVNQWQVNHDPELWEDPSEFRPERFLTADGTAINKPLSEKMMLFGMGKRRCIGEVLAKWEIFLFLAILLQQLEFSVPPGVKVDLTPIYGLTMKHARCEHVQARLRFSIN
Alpha-galactosidase A (Homo sapiens), sequence (P06280 whole entry, looked up): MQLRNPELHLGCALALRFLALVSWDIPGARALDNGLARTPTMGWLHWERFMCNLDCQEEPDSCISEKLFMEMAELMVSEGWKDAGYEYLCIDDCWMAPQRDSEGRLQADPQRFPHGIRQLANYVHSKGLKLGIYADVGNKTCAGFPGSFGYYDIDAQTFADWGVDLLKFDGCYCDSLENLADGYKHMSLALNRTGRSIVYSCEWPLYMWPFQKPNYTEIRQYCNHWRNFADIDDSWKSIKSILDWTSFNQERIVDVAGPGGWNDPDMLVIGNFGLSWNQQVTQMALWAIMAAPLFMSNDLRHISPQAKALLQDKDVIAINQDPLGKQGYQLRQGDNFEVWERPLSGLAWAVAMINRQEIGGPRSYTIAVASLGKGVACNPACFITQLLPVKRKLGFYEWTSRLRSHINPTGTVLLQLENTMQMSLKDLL
Guanine nucleotide-binding protein G(i) subunit alpha-1 (Homo sapiens), sequence (P63096 whole entry, looked up): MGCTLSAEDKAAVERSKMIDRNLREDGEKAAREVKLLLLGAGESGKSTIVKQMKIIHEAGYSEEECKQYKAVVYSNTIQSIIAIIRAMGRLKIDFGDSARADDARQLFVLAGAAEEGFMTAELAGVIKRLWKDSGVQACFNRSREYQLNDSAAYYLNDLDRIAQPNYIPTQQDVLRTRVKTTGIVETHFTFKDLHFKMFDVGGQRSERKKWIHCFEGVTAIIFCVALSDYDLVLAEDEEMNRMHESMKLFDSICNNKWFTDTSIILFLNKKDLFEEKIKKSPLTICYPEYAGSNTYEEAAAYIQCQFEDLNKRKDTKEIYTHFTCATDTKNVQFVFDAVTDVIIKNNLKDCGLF
DNA dC->dU-editing enzyme APOBEC-3G (Homo sapiens), sequence (Q9HC16 whole entry, looked up): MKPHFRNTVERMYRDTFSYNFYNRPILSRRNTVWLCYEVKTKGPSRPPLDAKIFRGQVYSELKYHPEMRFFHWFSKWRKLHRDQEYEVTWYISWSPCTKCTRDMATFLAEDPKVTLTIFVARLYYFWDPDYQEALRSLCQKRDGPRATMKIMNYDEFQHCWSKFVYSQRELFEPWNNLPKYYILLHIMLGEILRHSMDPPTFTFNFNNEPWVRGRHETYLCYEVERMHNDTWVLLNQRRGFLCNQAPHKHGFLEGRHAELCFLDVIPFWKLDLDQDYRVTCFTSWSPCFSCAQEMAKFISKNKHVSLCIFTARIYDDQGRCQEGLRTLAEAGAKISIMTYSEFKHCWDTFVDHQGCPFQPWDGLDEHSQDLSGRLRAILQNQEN
Pyruvate kinase (Leishmania mexicana), sequence (Q27686 2-499 E452W): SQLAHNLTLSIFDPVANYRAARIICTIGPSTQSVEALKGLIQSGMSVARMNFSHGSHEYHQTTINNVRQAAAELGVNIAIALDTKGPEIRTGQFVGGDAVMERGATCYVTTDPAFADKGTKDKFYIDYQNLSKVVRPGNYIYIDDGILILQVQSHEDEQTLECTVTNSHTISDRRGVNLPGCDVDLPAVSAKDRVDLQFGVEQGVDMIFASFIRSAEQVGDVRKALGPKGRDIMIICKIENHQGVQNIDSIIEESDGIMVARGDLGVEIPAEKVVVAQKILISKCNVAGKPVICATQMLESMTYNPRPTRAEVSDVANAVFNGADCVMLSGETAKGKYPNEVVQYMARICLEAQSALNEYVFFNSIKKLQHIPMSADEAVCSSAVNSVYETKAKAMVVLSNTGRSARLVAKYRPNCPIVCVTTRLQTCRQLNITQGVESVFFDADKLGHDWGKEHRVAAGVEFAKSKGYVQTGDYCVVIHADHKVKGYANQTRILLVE
3',5'-cyclic-AMP phosphodiesterase 4B (Homo sapiens), sequence (Q07343 whole entry, looked up): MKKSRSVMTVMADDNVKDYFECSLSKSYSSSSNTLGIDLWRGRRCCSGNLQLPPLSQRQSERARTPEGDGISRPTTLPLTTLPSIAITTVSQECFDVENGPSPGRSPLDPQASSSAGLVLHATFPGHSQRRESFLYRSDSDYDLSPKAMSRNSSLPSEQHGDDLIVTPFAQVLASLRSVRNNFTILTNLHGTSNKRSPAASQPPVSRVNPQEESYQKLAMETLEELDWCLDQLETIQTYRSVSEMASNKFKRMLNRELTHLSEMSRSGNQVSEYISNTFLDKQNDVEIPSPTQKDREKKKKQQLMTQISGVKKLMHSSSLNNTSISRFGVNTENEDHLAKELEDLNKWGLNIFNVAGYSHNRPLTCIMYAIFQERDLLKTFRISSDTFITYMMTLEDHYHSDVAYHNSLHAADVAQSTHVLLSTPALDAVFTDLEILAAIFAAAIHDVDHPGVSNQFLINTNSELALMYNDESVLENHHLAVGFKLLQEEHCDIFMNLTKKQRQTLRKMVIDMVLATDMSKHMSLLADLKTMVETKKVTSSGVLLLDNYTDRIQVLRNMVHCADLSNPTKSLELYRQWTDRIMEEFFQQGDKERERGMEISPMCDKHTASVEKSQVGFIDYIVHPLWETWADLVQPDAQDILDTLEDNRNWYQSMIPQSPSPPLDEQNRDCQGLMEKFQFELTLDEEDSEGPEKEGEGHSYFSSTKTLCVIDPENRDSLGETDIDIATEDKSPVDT

`CC(=O)N[C@@H](C(=O)O)C(C)(C)SN=O`: the figures for the activity change, negative = inhibition in experiment [1], in experiment [3] and in experiment [18] (at 57.5 µM (top of the series)) were -1.8% (inactive), 9.84% (inactive) and 9.07% (inactive), respectively. Also, the Potency result in experiment [2], in experiment [7], in [8], in experiment [12], in [13] and in experiment [14] was “inactive” throughout. The Potency entry in [19] and in [20] was “inactive” each time. In [4], the activity, negative = inhibition is 2.94% (inactive). In addition, the Potency in [5] and in experiment [6] was > 46 µM (inactive) throughout. Besides, the outcome in experiment [9], in experiment [10], in experiment [11], in experiment [15], in experiment [16] and in [17] was inactive. For the same molecule, the max response came to 15.4% in experiment [18] (measured here: cell count channel max response) and 28.4% in [18] (measured here: lipid channel max response).
